Data taken from PubChem BioAssay (NCI).
About 83,000 compounds went through this panel and 20% of them were active in at least one assay; those are over-represented in the sample as a whole.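 Growth was measured after 48 h exposure to one concentration of compound in 96-well plates. Values under 10 count as active.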 Calls of active or inactive are those of the source.

Columns and labels:
Experiment in all cases: NCI-60 one-dose screen, 48 h (100 = growth as untreated, 0 = no growth, -100 = all killed)
Settings in all cases: 10 µM
NCI-H23 lung = tested on: NCI-H23 lung
NCI-H226 lung = tested on: NCI-H226 lung
NCI-H322M lung = tested on: NCI-H322M lung
HOP-62 NSCLC = tested on: HOP-62 NSCLC
NCI-H460 lung = tested on: NCI-H460 lung
HOP-92 NSCLC = tested on: HOP-92 NSCLC
NCI-H522 lung = tested on: NCI-H522 lung
A549/ATCC NSCLC = tested on: A549/ATCC NSCLC
786-0 renal = tested on: 786-0 renal
COLO 205 colon = tested on: COLO 205 colon

Measured: growth

CCOC(=O)c1c(C(F)(F)F)n([O-])c2ccc(OC)cc2[n+]1=O
active: HOP-92 NSCLC -34.7% | NCI-H522 lung -25.9%
inactive: NCI-H23 lung 30.3% | NCI-H226 lung 47.4% | NCI-H322M lung 58% | HOP-62 NSCLC 17.1% | NCI-H460 lung 18.7% | A549/ATCC NSCLC 26.8% | 786-0 renal 42.2% | COLO 205 colon 31.1%

Cc1cc2cc3c(=O)[nH]c(=O)cc-3n(CC(O)C(O)C(O)CO)c2cc1C (stereo not given)
inactive: NCI-H23 lung 106% | NCI-H226 lung 110% | NCI-H322M lung 119% | HOP-62 NSCLC 81.1% | NCI-H460 lung 101% | HOP-92 NSCLC 111% | NCI-H522 lung 96.2% | A549/ATCC NSCLC 97.8% | 786-0 renal 103% | COLO 205 colon 93.1%

Cc1ccc(/C=C2\CN(Cc3cn(CCNc4ccnc5cc(Cl)ccc45)nn3)C/C(=C\c3ccc(C)cc3)C2=O)cc1
active: NCI-H23 lung -26.8% | NCI-H226 lung -66.9% | NCI-H322M lung 5.6% | HOP-62 NSCLC -64.5% | NCI-H460 lung -51% | HOP-92 NSCLC -42.6% | NCI-H522 lung -49.5% | A549/ATCC NSCLC -17.2% | 786-0 renal -36% | COLO 205 colon -66.7%

COc1ccc(/C=C(\c2cc(OC)c(OC)c(OC)c2)c2nnc(-c3cccs3)o2)cc1
inactive: NCI-H23 lung 76.1% | NCI-H226 lung 92.5% | NCI-H322M lung 82.7% | HOP-62 NSCLC 41.3% | NCI-H460 lung 72.7% | HOP-92 NSCLC 34.8% | NCI-H522 lung 43.7% | A549/ATCC NSCLC 77.5% | 786-0 renal 48.9% | COLO 205 colon 112%

CCCc1ccnc(NS(=O)(=O)c2ccc(N)cc2)n1
inactive: NCI-H23 lung 62.8% | NCI-H226 lung 79.2% | NCI-H322M lung 103% | HOP-62 NSCLC 105% | NCI-H460 lung 95.4% | HOP-92 NSCLC 93.1% | NCI-H522 lung 56.6% | A549/ATCC NSCLC 79.3% | 786-0 renal 90.3% | COLO 205 colon 37.8%

COc1cccc2c1O/C(=C\c1ccc([N+](=O)[O-])s1)C2=O
inactive: NCI-H23 lung 71.8% | NCI-H226 lung 97.1% | NCI-H322M lung 82% | HOP-62 NSCLC 92.4% | NCI-H460 lung 70.9% | HOP-92 NSCLC 14.6% | A549/ATCC NSCLC 78.5% | 786-0 renal 103% | COLO 205 colon 67.3%
active: NCI-H522 lung -65%

CCCCCC(=O)N1c2ccccc2NC2=C(C(=O)CC(c3ccc(OC)c(OC)c3)C2)C1c1ccc(C(F)(F)F)cc1 (stereo not given)
inactive: NCI-H23 lung 51.5% | NCI-H226 lung 64.8% | NCI-H322M lung 70.6% | HOP-62 NSCLC 54.8% | NCI-H460 lung 76.9% | HOP-92 NSCLC 66.4% | NCI-H522 lung 37.5% | A549/ATCC NSCLC 58.5% | 786-0 renal 65.8% | COLO 205 colon 69.2%

Nc1ccc(Sc2ccc3c4c2cccc4c(=O)n2c4ccccc4nc32)cc1
active: NCI-H460 lung 9.47%
inactive: NCI-H23 lung 37.5% | NCI-H226 lung 40.6% | NCI-H322M lung 61.8% | HOP-62 NSCLC 51.2% | HOP-92 NSCLC 28.7% | NCI-H522 lung 60% | A549/ATCC NSCLC 20.6% | 786-0 renal 37.3% | COLO 205 colon 50.8%

COc1ccc(-c2cn[nH]c2-c2cc(OC)c(OC)c(OC)c2)cc1
inactive: NCI-H23 lung 27.8% | NCI-H226 lung 56.7% | NCI-H322M lung 26.4% | HOP-62 NSCLC 45.2% | A549/ATCC NSCLC 21.2%
active: NCI-H460 lung 3.25% | HOP-92 NSCLC -5.63% | NCI-H522 lung -17.9% | 786-0 renal -4.65% | COLO 205 colon -68%

COc1cc(Cl)cc(-c2nn(-c3cccc(NC(=O)Nc4cccc(C(F)(F)F)c4)c3)cc2-c2ccncc2)c1
inactive: NCI-H322M lung 26.2% | HOP-62 NSCLC 15.5% | 786-0 renal 13.2%
active: NCI-H23 lung -5.1% | NCI-H226 lung 3.94% | NCI-H460 lung -6.11% | HOP-92 NSCLC -27.3% | NCI-H522 lung -18.6% | A549/ATCC NSCLC 8.08% | COLO 205 colon -31.2%

C=C[C@]1(C)C=C2C(=O)[C@@]3(O)OC(=O)[C@@]4(CCCC(C)(C)[C@H]34)[C@@]2(O)CC1
active: NCI-H23 lung -60.6% | NCI-H226 lung -55.8% | NCI-H322M lung -27.4% | HOP-62 NSCLC -1.33% | NCI-H460 lung 0.905% | HOP-92 NSCLC -87.6% | NCI-H522 lung -71.7% | A549/ATCC NSCLC -66.6% | 786-0 renal -98.5% | COLO 205 colon -98.2%

NC(=O)c1ccc(Br)o1
inactive: NCI-H23 lung 95.1% | NCI-H226 lung 104% | NCI-H322M lung 104% | HOP-62 NSCLC 91.7% | NCI-H460 lung 109% | HOP-92 NSCLC 114% | NCI-H522 lung 88.3% | A549/ATCC NSCLC 109% | 786-0 renal 96.8% | COLO 205 colon 103%

c1ccc(C2CCCCC2)c(OCCCCCN2CCNCC2)c1
inactive: NCI-H23 lung 71.2% | NCI-H226 lung 84.7% | NCI-H322M lung 72.6% | HOP-62 NSCLC 78.9% | HOP-92 NSCLC 29.4% | NCI-H522 lung 60.8% | A549/ATCC NSCLC 53% | 786-0 renal 60.1%
active: NCI-H460 lung 4.61% | COLO 205 colon -74.6%

COc1cc(C2C(C#N)=C(c3c[nH]c4ccccc34)Nc3nc(N)[nH]c(=O)c32)cc(OC)c1OC (stereo not given)
inactive: NCI-H23 lung 80.7% | NCI-H226 lung 86.3% | NCI-H322M lung 104% | HOP-62 NSCLC 82.9% | NCI-H460 lung 106% | HOP-92 NSCLC 47.8% | A549/ATCC NSCLC 105% | 786-0 renal 100% | COLO 205 colon 65%
active: NCI-H522 lung -11.7%
